# According to PubChem BioAssay (NCI):
# This is part of a sample that, as a whole, favours compounds with a hit. Of some 79,000 tested, about 15% had one in any assay. Values without a mark were called inactive. Active and inactive are the calls of the source. Cut-off read from the data, not from the text of the source: active = growth inhibition above about 70%; inactive = the rest.
# Columns and labels:
# [1] = NCI Yeast Anticancer Drug Screen. Data for the rad52 strain (AID 147);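 note: 0% = growth of vehicle-treated control cultures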; conditions: S. cerevisiae rad52 mutant growth inhibition, stronger effect = higher value
# How it was run: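 DNA repair-defective yeast; compound exposure; growth scored against vehicle controls.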
# [2] = NCI Yeast Anticancer Drug Screen. Data for the wt1 strain (AID 149);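 note: 0% = growth of vehicle-treated wt1 cultures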; conditions: S. cerevisiae wt1 strain (SPY 50644) growth inhibition, stronger effect = higher value
# How it was run: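 wt1 yeast, compound-treated; % growth inhibition vs vehicle control.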
# [3] = NCI Yeast Anticancer Drug Screen. Data for the rad50EPP+ strain (AID 151);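 note: 0% = growth of vehicle-treated control cultures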; conditions: S. cerevisiae rad50 mutant strain, stronger effect = higher value
# How it was run: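 rad50EPP+ yeast treated with test compounds. Readout: growth vs vehicle control.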
# [4] = NCI Yeast Anticancer Drug Screen. Data for the mgt1 strain (AID 153); conditions: S. cerevisiae mgt1 mutant growth inhibition, stronger effect = higher value
# How it was run: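 Growth inhibition relative to vehicle controls was scored for the mgt1 yeast strain after compound exposure.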
# [5] = NCI Yeast Anticancer Drug Screen. Data for the rad50 strain (AID 155);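 note: 0% = growth of vehicle-only cultures of the same strain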; conditions: S. cerevisiae rad50 strain growth inhibition, stronger effect = higher value
# How it was run: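 Genetically altered yeast (DNA repair pathway); compound treatment; growth inhibition vs vehicle ctrl.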
# [6] = NCI Yeast Anticancer Drug Screen. Data for the mec2-1 strain (AID 157); conditions: S. cerevisiae mec2-1 strain, stronger effect = higher value
# How it was run: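 Growth inhibition is read against vehicle-treated controls after compound exposure of the mec2-1 yeast strain, which is defective in DNA damage repair or cell cycle control.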
# [7] = NCI Yeast Anticancer Drug Screen. Data for the rad14 strain (AID 159);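 note: 0% = growth of vehicle-treated control cultures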; conditions: S. cerevisiae rad14 strain growth inhibition, stronger effect = higher value
# How it was run: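 Test compounds were applied to a repair-deficient yeast strain. Its growth was then compared with that of cultures given vehicle alone, and inhibition was expressed relative to those controls.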
# [8] = NCI Yeast Anticancer Drug Screen. Data for the sgs1 mgt1 strain (AID 161);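 note: 0% = growth of cultures given vehicle only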; conditions: S. cerevisiae sgs1 mgt1 strain, stronger effect = higher value
# How it was run: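 This yeast growth screen uses a strain with defined DNA-repair lesions; compound-treated growth is compared with vehicle-treated growth.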
# [9] = NCI Yeast Anticancer Drug Screen. Data for the CLN2oe strain (AID 163);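 note: 0% = growth of vehicle-only control cultures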; conditions: S. cerevisiae CLN2oe strain, stronger effect = higher value
# How it was run: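 Compound-treated yeast; growth vs vehicle ctrl = % inhibition. Genetically altered strain (cell-cycle control).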
# [10] = NCI Yeast Anticancer Drug Screen. Data for the cln2 rad14 strain (AID 165);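 note: 0% = growth equal to vehicle treated cultures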; conditions: S. cerevisiae cln2 rad14 strain, stronger effect = higher value
# How it was run: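 Growth inhibition, relative to vehicle-treated controls, is the read-out. The test organism is a yeast strain with defined genetic alterations, cln2 rad14.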
# [11] = NCI Yeast Anticancer Drug Screen. Data for the bub3 strain (AID 167); conditions: S. cerevisiae bub3 mutant strain, stronger effect = higher value
# How it was run: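 Yeast carrying a defined mutation is treated with each compound, and growth is compared with that of vehicle-exposed cells to give inhibition.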
# [12] = NCI Yeast Anticancer Drug Screen. Data for the wt2 strain (AID 169);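 note: 0% = growth of vehicle-treated yeast cultures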; conditions: S. cerevisiae wt2 strain growth inhibition, stronger effect = higher value
# How it was run: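 Compound exposure of yeast; growth compared with vehicle controls; inhibition reported.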
# [13] = NCI Yeast Anticancer Drug Screen. Data for the mlh1 strain (AID 171);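 note: 0% = growth of vehicle-treated control cultures of the same strain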; conditions: S. cerevisiae mlh1 strain growth inhibition, stronger effect = higher value
# How it was run: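 Compounds are applied to a genetically altered yeast strain, and its growth is compared with that of vehicle-treated cultures to give percent inhibition.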
# [14] = NCI Yeast Anticancer Drug Screen. Data for the sgs1 strain (AID 173);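 note: 0% = growth of vehicle-only control cultures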; conditions: S. cerevisiae sgs1 mutant, stronger effect = higher value
# How it was run: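 Compounds applied to genetically altered yeast; growth compared with vehicle-treated cultures to give % inhibition.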
# [15] = NCI Yeast Anticancer Drug Screen. Data for the mlh1 rad18 strain (AID 175); conditions: S. cerevisiae mlh1 rad18 strain growth inhibition, stronger effect = higher value
# How it was run: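 Cells of a genetically altered yeast strain, deficient in DNA damage repair, were treated with compound. Their growth was then compared with that of vehicle-treated cultures to give inhibition.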
# [16] = NCI Yeast Anticancer Drug Screen. Data for the rad18 strain (AID 177); conditions: S. cerevisiae rad18 mutant growth inhibition, stronger effect = higher value
# How it was run: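 Compounds are applied to a repair-deficient yeast strain, and growth is compared with that of vehicle-treated cultures to give percent inhibition.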
# [17] = at 5.0 µM (retest, dose inferred, filed as 0.5)
# [18] = at 50.0 µM (retest, dose inferred, filed as 5.0)
smiles,measurement,setting,value
CNCCCNc1c2ccccc2nc2cccc([N+](=O)[O-])c12,growth inhibition,[1]; at 1.2 µM,83% (active)
same,growth inhibition,[1]; at 3.7 µM,85% (active)
same,growth inhibition,[1]; at 11.0 µM,90% (active)
same,growth inhibition,[1]; at 33.0 µM,94% (active)
same,growth inhibition,[1]; at 100.0 µM,96% (active)
same,growth inhibition,[2]; at 1.2 µM,2%
same,growth inhibition,[2]; at 3.7 µM,28%
same,growth inhibition,[2]; at 11.0 µM,77% (active)
same,growth inhibition,[2]; at 33.0 µM,92% (active)
same,growth inhibition,[2]; at 100.0 µM,97% (active)
same,growth inhibition,[3]; at 1.2 µM,43%
same,growth inhibition,[3]; at 3.7 µM,89% (active)
same,growth inhibition,[3]; at 11.0 µM,96% (active)
same,growth inhibition,[3]; at 33.0 µM,97% (active)
same,growth inhibition,[3]; at 100.0 µM,98% (active)
same,growth inhibition,[4]; at 1.2 µM,18%
same,growth inhibition,[4]; at 3.7 µM,42%
same,growth inhibition,[4]; at 11.0 µM,72% (active)
same,growth inhibition,[4]; at 33.0 µM,94% (active)
same,growth inhibition,[4]; at 100.0 µM,97% (active)
same,growth inhibition,[5]; at 1.2 µM,73% (active)
same,growth inhibition,[5]; at 3.7 µM,82% (active)
same,growth inhibition,[5]; [17],77% (active)
same,growth inhibition,[5]; at 11.0 µM,91% (active)
same,growth inhibition,[5]; at 33.0 µM,93% (active)
same,growth inhibition,[5]; [18],95% (active)
same,growth inhibition,[5]; at 50.0 µM,84.8% (active)
same,growth inhibition,[5]; at 100.0 µM,96% (active)
same,growth inhibition,[6]; at 1.2 µM,41%
same,growth inhibition,[6]; at 3.7 µM,87% (active)
same,growth inhibition,[6]; [17],89% (active)
same,growth inhibition,[6]; at 11.0 µM,92% (active)
same,growth inhibition,[6]; at 33.0 µM,95% (active)
same,growth inhibition,[6]; [18],97% (active)
same,growth inhibition,[6]; at 50.0 µM,91% (active)
same,growth inhibition,[6]; at 100.0 µM,97% (active)
same,growth inhibition,[7]; at 1.2 µM,84% (active)
same,growth inhibition,[7]; at 3.7 µM,93% (active)
same,growth inhibition,[7]; at 11.0 µM,96% (active)
same,growth inhibition,[7]; at 33.0 µM,96% (active)
same,growth inhibition,[7]; at 100.0 µM,97% (active)
same,growth inhibition,[8]; [17],87% (active)
same,growth inhibition,[8]; [18],96% (active)
same,growth inhibition,[8]; at 50.0 µM,91.2% (active)
same,growth inhibition,[9]; at 1.2 µM,-1%
same,growth inhibition,[9]; at 3.7 µM,28%
same,growth inhibition,[9]; at 11.0 µM,80% (active)
same,growth inhibition,[9]; at 33.0 µM,93% (active)
same,growth inhibition,[9]; at 100.0 µM,97% (active)
same,growth inhibition,[10]; [17],77% (active)
same,growth inhibition,[10]; [18],95% (active)
same,growth inhibition,[10]; at 50.0 µM,91.3% (active)
same,growth inhibition,[11]; at 1.2 µM,-12%
same,growth inhibition,[11]; at 3.7 µM,38%
same,growth inhibition,[11]; [17],21%
same,growth inhibition,[11]; at 11.0 µM,92% (active)
same,growth inhibition,[11]; at 33.0 µM,98% (active)
same,growth inhibition,[11]; [18],96% (active)
same,growth inhibition,[11]; at 50.0 µM,85.8% (active)
same,growth inhibition,[11]; at 100.0 µM,99% (active)
same,growth inhibition,[12]; at 1.2 µM,2%
same,growth inhibition,[12]; at 3.7 µM,23%
same,growth inhibition,[12]; at 11.0 µM,86% (active)
same,growth inhibition,[12]; at 33.0 µM,97% (active)
same,growth inhibition,[12]; at 100.0 µM,99% (active)
same,growth inhibition,[13]; at 1.2 µM,18%
same,growth inhibition,[13]; at 3.7 µM,42%
same,growth inhibition,[13]; at 11.0 µM,72% (active)
same,growth inhibition,[13]; at 33.0 µM,94% (active)
same,growth inhibition,[13]; at 100.0 µM,97% (active)
same,growth inhibition,[14]; at 1.2 µM,67%
same,growth inhibition,[14]; at 3.7 µM,84% (active)
same,growth inhibition,[14]; at 11.0 µM,92% (active)
same,growth inhibition,[14]; at 33.0 µM,92% (active)
same,growth inhibition,[14]; at 100.0 µM,95% (active)
same,growth inhibition,[15]; [17],88% (active)
same,growth inhibition,[15]; [18],96% (active)
same,growth inhibition,[15]; at 50.0 µM,85.3% (active)
same,growth inhibition,[16]; at 1.2 µM,92% (active)
same,growth inhibition,[16]; at 3.7 µM,95% (active)
same,growth inhibition,[16]; at 11.0 µM,93% (active)
same,growth inhibition,[16]; at 33.0 µM,95% (active)
same,growth inhibition,[16]; at 100.0 µM,96% (active)
Cc1cc(C(C)(C)CC(C)(C)C)ccc1O,growth inhibition,[1]; at 1.2 µM,-22%
same,growth inhibition,[1]; at 3.7 µM,-45%
same,growth inhibition,[1]; at 11.0 µM,15%
same,growth inhibition,[1]; at 33.0 µM,98% (active)
same,growth inhibition,[1]; at 100.0 µM,98% (active)
same,growth inhibition,[2]; at 1.2 µM,-1%
same,growth inhibition,[2]; at 3.7 µM,-22%
same,growth inhibition,[2]; at 11.0 µM,17%
same,growth inhibition,[2]; at 33.0 µM,99% (active)
same,growth inhibition,[2]; at 100.0 µM,99% (active)
same,growth inhibition,[3]; at 1.2 µM,-16%
same,growth inhibition,[3]; at 3.7 µM,-16%
same,growth inhibition,[3]; at 11.0 µM,1%
same,growth inhibition,[3]; at 33.0 µM,60%
same,growth inhibition,[3]; at 100.0 µM,99% (active)
same,growth inhibition,[4]; at 1.2 µM,-52%
same,growth inhibition,[4]; at 3.7 µM,-66%
same,growth inhibition,[4]; at 11.0 µM,-37%
same,growth inhibition,[4]; at 33.0 µM,98% (active)
same,growth inhibition,[4]; at 100.0 µM,99% (active)
same,growth inhibition,[5]; at 1.2 µM,12%
same,growth inhibition,[5]; at 3.7 µM,11%
same,growth inhibition,[5]; [17],25%
same,growth inhibition,[5]; at 11.0 µM,38%
same,growth inhibition,[5]; at 33.0 µM,98% (active)
same,growth inhibition,[5]; [18],79% (active)
same,growth inhibition,[5]; at 50.0 µM,92.3% (active)
same,growth inhibition,[5]; at 100.0 µM,99% (active)
same,growth inhibition,[6]; at 1.2 µM,-41%
same,growth inhibition,[6]; at 3.7 µM,-58%
